From the supplement of paper PMC11001985

Compound: C#CCNC(=O)CCSSCCC(=O)NCCc1ccc(C=O)c(C=O)c1
Assay: lysine labeling ratio R10:1 (500 µM / 50 µM probe), SILAC-ABPP in living cells; higher = lower intrinsic lysine reactivity toward the probe, active = 2 or less
Conditions: HeLa; probe concentrations 500 vs 50 µM
Summary of the method: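 An alkyne-tagged lysine probe with a disulfide linker labelled living HeLa cells in PBS at room temperature at either 50 µM or 500 µM, using SILAC light and heavy cells in forward and reverse label swaps. Lysates were mixed, clicked to biotin-azide, trypsin-digested, enriched on neutravidin, DTT-released, alkylated and measured by LC-MS/MS on a TIMS-TOF Pro. Each lysine's R is the filtered median high-probe/low-probe MS1 peptide ratio, combined as the median over forward and reverse replicates, with 20 as the upper limit.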

Sequence of UniProt Q15149 (Q15149 whole entry): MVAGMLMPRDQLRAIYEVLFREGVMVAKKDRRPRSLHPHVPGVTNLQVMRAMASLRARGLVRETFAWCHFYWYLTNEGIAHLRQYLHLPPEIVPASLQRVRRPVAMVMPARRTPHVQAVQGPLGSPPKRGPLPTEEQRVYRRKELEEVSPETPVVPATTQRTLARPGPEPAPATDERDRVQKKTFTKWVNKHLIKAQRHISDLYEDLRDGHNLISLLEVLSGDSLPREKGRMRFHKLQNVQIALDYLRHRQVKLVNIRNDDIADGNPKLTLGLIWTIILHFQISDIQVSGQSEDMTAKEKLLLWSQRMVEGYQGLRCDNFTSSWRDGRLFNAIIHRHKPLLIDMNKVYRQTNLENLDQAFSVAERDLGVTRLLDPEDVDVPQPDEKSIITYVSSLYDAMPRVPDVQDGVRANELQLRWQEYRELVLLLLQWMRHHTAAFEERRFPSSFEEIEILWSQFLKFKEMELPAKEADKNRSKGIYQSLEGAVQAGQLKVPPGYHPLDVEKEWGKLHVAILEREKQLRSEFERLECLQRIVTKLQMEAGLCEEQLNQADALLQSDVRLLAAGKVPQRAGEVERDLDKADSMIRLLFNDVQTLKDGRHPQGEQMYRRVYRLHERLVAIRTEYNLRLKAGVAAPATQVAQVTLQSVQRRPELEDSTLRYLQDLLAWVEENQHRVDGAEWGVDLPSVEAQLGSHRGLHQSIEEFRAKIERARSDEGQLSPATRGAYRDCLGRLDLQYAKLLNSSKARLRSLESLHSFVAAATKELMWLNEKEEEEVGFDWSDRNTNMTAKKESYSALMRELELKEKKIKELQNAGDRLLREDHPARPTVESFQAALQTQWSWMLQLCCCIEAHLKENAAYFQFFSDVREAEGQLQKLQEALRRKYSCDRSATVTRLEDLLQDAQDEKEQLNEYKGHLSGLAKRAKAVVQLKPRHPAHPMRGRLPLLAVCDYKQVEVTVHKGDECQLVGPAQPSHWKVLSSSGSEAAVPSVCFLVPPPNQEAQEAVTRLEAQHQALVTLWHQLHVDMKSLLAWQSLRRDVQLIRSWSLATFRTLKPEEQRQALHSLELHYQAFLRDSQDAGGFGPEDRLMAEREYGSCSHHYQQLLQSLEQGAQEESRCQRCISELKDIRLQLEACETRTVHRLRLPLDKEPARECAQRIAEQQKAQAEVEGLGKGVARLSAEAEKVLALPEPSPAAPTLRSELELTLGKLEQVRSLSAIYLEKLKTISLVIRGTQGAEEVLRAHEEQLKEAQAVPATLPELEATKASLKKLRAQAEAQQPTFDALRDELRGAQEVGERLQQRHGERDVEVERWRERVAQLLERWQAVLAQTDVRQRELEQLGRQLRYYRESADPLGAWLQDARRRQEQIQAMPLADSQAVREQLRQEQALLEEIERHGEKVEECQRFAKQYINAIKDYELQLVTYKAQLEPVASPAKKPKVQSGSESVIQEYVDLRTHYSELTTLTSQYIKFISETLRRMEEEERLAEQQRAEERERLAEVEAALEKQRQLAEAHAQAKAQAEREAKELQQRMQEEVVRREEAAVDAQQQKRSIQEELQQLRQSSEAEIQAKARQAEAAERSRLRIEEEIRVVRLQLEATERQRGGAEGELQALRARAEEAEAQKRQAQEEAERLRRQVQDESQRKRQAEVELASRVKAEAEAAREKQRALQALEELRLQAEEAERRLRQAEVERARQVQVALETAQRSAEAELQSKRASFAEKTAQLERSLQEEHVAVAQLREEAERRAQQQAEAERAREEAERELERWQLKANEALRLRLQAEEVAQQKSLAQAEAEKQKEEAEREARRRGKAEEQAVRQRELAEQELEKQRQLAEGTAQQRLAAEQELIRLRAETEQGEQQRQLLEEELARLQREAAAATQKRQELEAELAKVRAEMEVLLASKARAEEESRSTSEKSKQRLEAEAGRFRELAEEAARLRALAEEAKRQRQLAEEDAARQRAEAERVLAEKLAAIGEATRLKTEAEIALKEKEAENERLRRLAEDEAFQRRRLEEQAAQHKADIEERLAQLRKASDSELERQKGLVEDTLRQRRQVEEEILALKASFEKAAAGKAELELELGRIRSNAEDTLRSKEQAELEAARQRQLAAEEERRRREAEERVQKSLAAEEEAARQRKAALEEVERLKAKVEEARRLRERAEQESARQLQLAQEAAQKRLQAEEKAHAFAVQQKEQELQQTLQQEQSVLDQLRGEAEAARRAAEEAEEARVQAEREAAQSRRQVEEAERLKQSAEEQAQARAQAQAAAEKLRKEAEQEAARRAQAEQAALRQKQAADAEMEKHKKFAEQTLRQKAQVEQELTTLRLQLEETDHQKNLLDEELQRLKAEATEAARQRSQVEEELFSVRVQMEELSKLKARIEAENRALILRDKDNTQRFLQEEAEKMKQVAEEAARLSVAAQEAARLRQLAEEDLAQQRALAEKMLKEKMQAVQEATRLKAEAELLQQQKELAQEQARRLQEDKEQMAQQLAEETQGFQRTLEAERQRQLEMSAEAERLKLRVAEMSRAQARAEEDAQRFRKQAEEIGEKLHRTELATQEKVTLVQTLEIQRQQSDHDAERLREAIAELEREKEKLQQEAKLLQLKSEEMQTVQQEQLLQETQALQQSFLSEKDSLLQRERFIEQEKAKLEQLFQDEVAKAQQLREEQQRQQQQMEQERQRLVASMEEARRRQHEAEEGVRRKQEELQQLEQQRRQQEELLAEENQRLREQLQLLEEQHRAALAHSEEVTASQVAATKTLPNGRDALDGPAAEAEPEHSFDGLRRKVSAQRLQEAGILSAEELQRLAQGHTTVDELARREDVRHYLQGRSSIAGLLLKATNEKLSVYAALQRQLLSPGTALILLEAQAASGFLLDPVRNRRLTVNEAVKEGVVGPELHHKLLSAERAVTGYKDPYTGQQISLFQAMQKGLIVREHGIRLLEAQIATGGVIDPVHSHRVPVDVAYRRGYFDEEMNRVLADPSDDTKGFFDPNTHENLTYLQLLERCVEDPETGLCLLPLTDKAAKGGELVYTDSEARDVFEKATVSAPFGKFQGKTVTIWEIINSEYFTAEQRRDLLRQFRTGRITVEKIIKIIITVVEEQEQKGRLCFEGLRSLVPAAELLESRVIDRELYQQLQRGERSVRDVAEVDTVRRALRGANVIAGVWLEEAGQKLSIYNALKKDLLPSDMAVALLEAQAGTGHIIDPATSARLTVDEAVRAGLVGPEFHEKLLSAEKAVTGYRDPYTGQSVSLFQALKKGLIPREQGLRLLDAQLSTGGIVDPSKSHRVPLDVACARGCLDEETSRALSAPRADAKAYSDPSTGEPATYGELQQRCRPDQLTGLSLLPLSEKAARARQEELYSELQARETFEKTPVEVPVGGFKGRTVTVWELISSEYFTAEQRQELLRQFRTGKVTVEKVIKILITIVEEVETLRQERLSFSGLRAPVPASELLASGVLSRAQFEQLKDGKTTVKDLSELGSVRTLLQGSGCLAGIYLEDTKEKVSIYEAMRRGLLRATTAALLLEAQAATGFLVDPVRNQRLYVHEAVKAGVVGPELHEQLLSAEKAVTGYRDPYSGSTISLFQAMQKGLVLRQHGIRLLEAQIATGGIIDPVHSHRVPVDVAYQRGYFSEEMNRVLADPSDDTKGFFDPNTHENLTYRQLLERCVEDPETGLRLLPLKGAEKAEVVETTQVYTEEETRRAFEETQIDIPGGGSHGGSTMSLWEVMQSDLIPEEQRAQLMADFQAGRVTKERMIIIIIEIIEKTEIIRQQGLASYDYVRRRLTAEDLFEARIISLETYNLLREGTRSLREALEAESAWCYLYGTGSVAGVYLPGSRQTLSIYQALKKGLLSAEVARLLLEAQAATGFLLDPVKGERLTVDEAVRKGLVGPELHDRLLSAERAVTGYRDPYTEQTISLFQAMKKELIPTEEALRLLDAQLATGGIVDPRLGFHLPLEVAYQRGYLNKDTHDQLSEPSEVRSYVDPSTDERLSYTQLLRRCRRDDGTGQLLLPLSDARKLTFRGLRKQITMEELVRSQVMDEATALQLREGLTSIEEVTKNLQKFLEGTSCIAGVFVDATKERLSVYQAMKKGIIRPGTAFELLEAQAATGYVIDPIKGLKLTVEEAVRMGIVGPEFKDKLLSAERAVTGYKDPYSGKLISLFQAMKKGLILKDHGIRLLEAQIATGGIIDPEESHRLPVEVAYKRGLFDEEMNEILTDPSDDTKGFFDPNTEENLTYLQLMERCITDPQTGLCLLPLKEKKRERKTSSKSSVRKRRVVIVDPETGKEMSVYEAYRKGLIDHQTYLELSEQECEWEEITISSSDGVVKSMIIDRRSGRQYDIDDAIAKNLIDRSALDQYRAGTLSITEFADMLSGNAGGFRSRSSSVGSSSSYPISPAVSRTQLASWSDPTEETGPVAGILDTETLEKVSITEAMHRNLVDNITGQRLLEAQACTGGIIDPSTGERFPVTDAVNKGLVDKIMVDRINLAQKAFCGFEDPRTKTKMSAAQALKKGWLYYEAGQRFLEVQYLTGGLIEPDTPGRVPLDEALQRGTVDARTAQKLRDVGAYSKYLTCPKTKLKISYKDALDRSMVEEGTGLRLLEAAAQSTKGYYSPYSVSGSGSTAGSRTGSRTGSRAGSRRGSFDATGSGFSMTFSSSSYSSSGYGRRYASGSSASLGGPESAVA
Sequence of UniProt Q9P0L0 (Q9P0L0 whole entry): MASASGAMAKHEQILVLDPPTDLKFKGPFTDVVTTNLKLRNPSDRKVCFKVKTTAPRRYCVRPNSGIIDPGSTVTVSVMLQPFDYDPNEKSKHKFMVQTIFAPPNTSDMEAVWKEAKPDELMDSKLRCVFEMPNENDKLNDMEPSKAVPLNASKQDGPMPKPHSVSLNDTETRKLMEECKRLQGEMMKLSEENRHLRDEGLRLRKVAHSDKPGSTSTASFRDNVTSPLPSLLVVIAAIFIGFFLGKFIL
Sequence of UniProt P21926 (P21926 whole entry): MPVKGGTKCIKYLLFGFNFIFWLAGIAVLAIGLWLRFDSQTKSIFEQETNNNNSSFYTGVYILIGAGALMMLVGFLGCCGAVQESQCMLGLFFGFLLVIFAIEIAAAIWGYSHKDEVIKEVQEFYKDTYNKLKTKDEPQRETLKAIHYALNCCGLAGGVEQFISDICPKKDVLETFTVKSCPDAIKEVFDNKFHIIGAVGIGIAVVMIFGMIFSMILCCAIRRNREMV

Row | Target | lysine labeling ratio R10:1
1 | FLNB (lysine site: K2088) (UniProt O75369) | 2.27 (inactive)
2 | PDIA6 (lysine site: K150) (UniProt Q15084) | 4.08 (inactive)
3 | IGF1R (lysine site: K598) (UniProt P08069) | 5.67 (inactive)
4 | VAPA (lysine site: K180) (UniProt Q9P0L0) | 1.96 (active)
5 | CD109 (lysine site: K573) (UniProt Q6YHK3) | 2.8 (inactive)
6 | IQGAP1 (lysine site: K368) (UniProt P46940) | 3.38 (inactive)
7 | ENG (lysine site: K556) (UniProt P17813) | 2.03 (inactive)
8 | UniProt Q8WXI7 (lysine site: K10462) | 1.27 (active)
9 | VCL (lysine site: K453) (UniProt P18206) | 3.28 (inactive)
10 | THBS1 (lysine site: K968) (UniProt P07996) | 1.48 (active)
11 | ITGA5 (lysine site: K910) (UniProt P08648) | 3.88 (inactive)
12 | ITGAV (lysine site: K499) (UniProt P06756) | 3.64 (inactive)
13 | UniProt Q15149 (lysine site: K877) | 2.95 (inactive)
14 | UniProt Q15149 (lysine site: K2553) | 3.44 (inactive)
15 | UniProt Q15149 (lysine site: K1908) | 3.91 (inactive)
16 | SEMA3C (lysine site: K247) (UniProt Q99985) | 4.79 (inactive)
17 | ANPEP (lysine site: K205) (UniProt P15144) | 2.56 (inactive)
18 | M6PR (lysine site: K99) (UniProt P20645) | 1.86 (active)
19 | XRCC6 (lysine site: K338) (UniProt P12956) | 1.69 (active)
20 | UniProt Q92729 (lysine site: K388) | 3.11 (inactive)

Row | Target | lysine labeling ratio R10:1
21 | MYH9 (lysine site: K1631) (UniProt P35579) | 1.9 (active)
22 | CTTN (lysine site: K272) (UniProt Q14247) | 1.57 (active)
23 | EEF1G (lysine site: K434) (UniProt P26641) | 3.73 (inactive)
24 | LAMA5 (lysine site: K255) (UniProt O15230) | 2.33 (inactive)
25 | EEF2 (lysine site: K439) (UniProt P13639) | 1.76 (active)
26 | PRCP (lysine site: K228) (UniProt P42785) | 2.59 (inactive)
27 | PSMA1 (lysine site: K115) (UniProt P25786) | 4.28 (inactive)
28 | LAMC1 (lysine site: K1425) (UniProt P11047) | 2.54 (inactive)
29 | UniProt P14618 (lysine site: K270) | 1.75 (active)
30 | L1CAM (lysine site: K531) (UniProt P32004) | 7.51 (inactive)
31 | UniProt Q15149 (lysine site: K1815) | 3.79 (inactive)
32 | RPS3A (lysine site: K167) (UniProt P61247) | 1.82 (active)
33 | PDCD6IP (lysine site: K313) (UniProt Q8WUM4) | 2.29 (inactive)
34 | SUB1 (lysine site: K80) (UniProt P53999) | 1.69 (active)
35 | PAICS (lysine site: K247) (UniProt P22234) | 1.41 (active)
36 | CD9 (lysine site: K135) (UniProt P21926) | 3.43 (inactive)
37 | ROBO1 (lysine site: K503) (UniProt Q9Y6N7) | 7.35 (inactive)
38 | FOLR1 (lysine site: K76) (UniProt P15328) | 3.42 (inactive)
39 | ECH1 (lysine site: K231) (UniProt Q13011) | 1.7 (active)
40 | TKT (lysine site: K16) (UniProt P29401) | 2.68 (inactive)
